Out of some 5,500 compounds screened, about 2,000 (36%) were called active. Roughly 18% stayed inconclusive and do not appear here. Rule as the data show it: active = normalized growth mostly below about 0.91 (no sharp cut-off); inconclusive = no clear call, values can overlap the other calls; inactive = mostly above about 0.92. This is one part of the list.
Experiment: chemical genetic growth profiling, strain panel (AID 1159580);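 also: tested at 20 µM; growth read once vehicle control cultures reached saturation at 30 °C; 1 = growth at the plate median or of vehicle wells; lower values mean less growth of the strain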
Conditions: growth OD
[1] = S. cerevisiae deletion strains, locus YAL013W, strain DEP1, stronger effect = lower value
[2] = S. cerevisiae deletion strains, locus YJR075W, strain HOC1, stronger effect = lower value
[3] = S. cerevisiae deletion strains, locus YPL241C, strain CIN2, stronger effect = lower value
[4] = S. cerevisiae deletion strains, locus YDL101C, strain DUN1, stronger effect = lower value
[5] = S. cerevisiae deletion strains, locus YHR030C, strain SLT2, stronger effect = lower value

Measured: normalized growth

CN1C(=O)CCC1c1cccnc1 (stereo not given)
inactive: [1] 1.02 | S. cerevisiae deletion strains, locus YAL040C, strain CLN3, stronger effect = lower value 1.02 | S. cerevisiae deletion strains, locus YER002W, strain NOP16, stronger effect = lower value 1 | [2] 1.01 | S. cerevisiae deletion strains, locus YNL175C, strain NOP13, stronger effect = lower value 0.999 | S. cerevisiae deletion strains, locus YNL224C, strain SQS1, stronger effect = lower value 1.01 | S. cerevisiae deletion strains, locus YOR083W, strain WHI5 (second series), stronger effect = lower value 1.02 | [3] 1.01

CC1SC(c2cccnc2)N(c2ccc(Cl)cc2)C1=O (stereo not given)
active: S. cerevisiae deletion strains, locus YDL132W, strain cdc53, stronger effect = lower value 0.894 | S. cerevisiae deletion strains, locus YDL214C, strain PRR2, stronger effect = lower value 0.6 | S. cerevisiae deletion strains, locus YDR052C, strain DBF4, stronger effect = lower value 0.906 | S. cerevisiae deletion strains, locus YDR054C, strain cdc34, stronger effect = lower value 0.828 | S. cerevisiae deletion strains, locus YDR477W, strain SNF1, stronger effect = lower value 0.411 | S. cerevisiae deletion strains, locus YER123W, strain YCK3, stronger effect = lower value 0.466 | S. cerevisiae deletion strains, locus YER133W, strain GLC7, stronger effect = lower value 0.421 | S. cerevisiae deletion strains, locus YFR019W, strain FAB1, stronger effect = lower value 0.43 | S. cerevisiae deletion strains, locus YGR040W, strain KSS1, stronger effect = lower value 0.397 | S. cerevisiae deletion strains, locus YGR052W, strain FMP48, stronger effect = lower value 0.374 | S. cerevisiae deletion strains, locus YHR079C, strain IRE1, stronger effect = lower value 0.441 | S. cerevisiae deletion strains, locus YHR082C, strain KSP1, stronger effect = lower value 0.4 | S. cerevisiae deletion strains, locus YJL095W, strain BCK1, stronger effect = lower value 0.215 | S. cerevisiae deletion strains, locus YJL157C, strain FAR1, stronger effect = lower value 0.635 | S. cerevisiae deletion strains, locus YJR066W, strain TOR1, stronger effect = lower value 0.284 | S. cerevisiae deletion strains, locus YKL067W, strain YNK1, stronger effect = lower value 0.673 | S. cerevisiae deletion strains, locus YKL203C, strain TOR2, stronger effect = lower value 0.331 | S. cerevisiae deletion strains, locus YLR113W, strain HOG1, stronger effect = lower value 0.455 | S. cerevisiae deletion strains, locus YLR133W, strain CKI1, stronger effect = lower value 0.478 | S. cerevisiae deletion strains, locus YLR403W, strain SFP1, stronger effect = lower value 0.346 | S. cerevisiae deletion strains, locus YMR205C, strain PFK2 (second series), stronger effect = lower value 0.64 | S. cerevisiae deletion strains, locus YNL020C, strain ARK1, stronger effect = lower value 0.599 | S. cerevisiae deletion strains, locus YNL183C, strain NPR1, stronger effect = lower value 0.393 | S. cerevisiae deletion strains, locus YNL307C, strain MCK1 (second series), stronger effect = lower value 0.462 | S. cerevisiae deletion strains, locus YOR119C, strain RIO1, stronger effect = lower value 0.295 | S. cerevisiae deletion strains, locus YOR231W, strain MKK1, stronger effect = lower value 0.47 | S. cerevisiae deletion strains, locus YPL031C, strain PHO85, stronger effect = lower value 0.434 | S. cerevisiae deletion strains, locus YPL153C, strain RAD53, stronger effect = lower value 0.47 | S. cerevisiae deletion strains, locus YPL204W, strain HRR25, stronger effect = lower value 0.46 | S. cerevisiae deletion strains, locus YPL256C, strain CLN2, stronger effect = lower value 0.435
inactive: S. cerevisiae deletion strains, locus YAR019C, strain CDC15, stronger effect = lower value 0.948 | S. cerevisiae deletion strains, locus YBL105C, strain PKC1, stronger effect = lower value 0.971 | S. cerevisiae deletion strains, locus YBR135W, strain CKS1, stronger effect = lower value 0.964 | S. cerevisiae deletion strains, locus YBR136W, strain MEC1, stronger effect = lower value 0.959 | S. cerevisiae deletion strains, locus YBR160W, strain CDC28, stronger effect = lower value 0.967 | S. cerevisiae deletion strains, locus YDL017W, strain CDC7, stronger effect = lower value 0.972 | S. cerevisiae deletion strains, locus YDL028C, strain MPS1, stronger effect = lower value 0.955 | [4] 0.928 | S. cerevisiae deletion strains, locus YDL108W, strain KIN28, stronger effect = lower value 0.951 | S. cerevisiae deletion strains, locus YDR226W, strain ADK1, stronger effect = lower value 0.932 | S. cerevisiae deletion strains, locus YFL009W, strain cdc4, stronger effect = lower value 0.931 | S. cerevisiae deletion strains, locus YFL029C, strain CAK1, stronger effect = lower value 0.926 | S. cerevisiae deletion strains, locus YFR003C, strain YPI1, stronger effect = lower value 0.972 | S. cerevisiae deletion strains, locus YFR028C, strain CDC14, stronger effect = lower value 0.945 | S. cerevisiae deletion strains, locus YGR092W, strain DBF2, stronger effect = lower value 0.904 | [5] 0.871 | S. cerevisiae deletion strains, locus YHR205W, strain SCH9, stronger effect = lower value 0.725 | S. cerevisiae deletion strains, locus YIL147C, strain SLN1, stronger effect = lower value 0.952 | S. cerevisiae deletion strains, locus YJL128C, strain PBS2, stronger effect = lower value 0.987 | S. cerevisiae deletion strains, locus YJR016C, strain ILV3, stronger effect = lower value 0.926 | S. cerevisiae deletion strains, locus YJR066W, strain TOR1 (second series), stronger effect = lower value 0.704 | S. cerevisiae deletion strains, locus YKL048C, strain ELM1, stronger effect = lower value 0.922 | S. cerevisiae deletion strains, locus YKL101W, strain HSL1, stronger effect = lower value 0.779 | S. cerevisiae deletion strains, locus YKL193C, strain SDS22, stronger effect = lower value 0.947 | S. cerevisiae deletion strains, locus YML070W, strain DAK1, stronger effect = lower value 0.694 | S. cerevisiae deletion strains, locus YMR001C, strain CDC5, stronger effect = lower value 0.936 | S. cerevisiae deletion strains, locus YMR277W, strain FCP1, stronger effect = lower value 0.969 | S. cerevisiae deletion strains, locus YNL006W, strain LST8, stronger effect = lower value 0.967 | S. cerevisiae deletion strains, locus YNL161W, strain CBK1, stronger effect = lower value 0.953 | S. cerevisiae deletion strains, locus YNL207W, strain RIO2, stronger effect = lower value 0.91 | S. cerevisiae deletion strains, locus YNL222W, strain SSU72, stronger effect = lower value 0.96 | S. cerevisiae deletion strains, locus YOL078W, strain AVO1, stronger effect = lower value 0.937 | S. cerevisiae deletion strains, locus YOR061W, strain CKA2, stronger effect = lower value 0.919 | S. cerevisiae deletion strains, locus YOR329C, strain SCD5, stronger effect = lower value 0.953 | S. cerevisiae deletion strains, locus YPL209C, strain IPL1, stronger effect = lower value 0.969 | S. cerevisiae deletion strains, locus YPR025C, strain CCL1, stronger effect = lower value 0.961 | S. cerevisiae deletion strains, locus YPR106W, strain ISR1, stronger effect = lower value 0.957 | S. cerevisiae deletion strains, locus YPR111W, strain DBF20, stronger effect = lower value 0.965 | S. cerevisiae deletion strains, strain NNK1, stronger effect = lower value 0.944 | S. cerevisiae deletion strains, strain TSCII, stronger effect = lower value 0.946

O=C1CSC(c2cccnc2)N1c1ccc(C2CCCCC2)cc1 (stereo not given)
inactive: [1] 1 | S. cerevisiae deletion strains, locus YBR229C, strain ROT2, stronger effect = lower value 1.01 | [4] 1.03 | S. cerevisiae deletion strains, locus YDL134C, strain PPH21, stronger effect = lower value 0.941 | S. cerevisiae deletion strains, locus YDR150W, strain NUM1, stronger effect = lower value 1.05 | S. cerevisiae deletion strains, locus YEL061C, strain CIN8, stronger effect = lower value 0.999 | S. cerevisiae deletion strains, locus YGR078C, strain PAC10, stronger effect = lower value 1.01 | [5] 1.28 | S. cerevisiae deletion strains, locus YHR087W, strain rtc3, stronger effect = lower value 1.02 | S. cerevisiae deletion strains, locus YJR043C, strain POL32, stronger effect = lower value 1.02 | [2] 0.941 | S. cerevisiae deletion strains, locus YKL190W, strain CNB1, stronger effect = lower value 0.945 | S. cerevisiae deletion strains, locus YLR039C, strain RIC1, stronger effect = lower value 0.926 | S. cerevisiae deletion strains, locus YLR058C, strain SHM2 (second series), stronger effect = lower value 0.991 | S. cerevisiae deletion strains, locus YLR085C, strain ARP6, stronger effect = lower value 0.917 | S. cerevisiae deletion strains, locus YLR262C, strain YPT6, stronger effect = lower value 0.888 | S. cerevisiae deletion strains, locus YML094W, strain GIM5, stronger effect = lower value 1.07 | S. cerevisiae deletion strains, locus YMR219W, strain ESC1, stronger effect = lower value 1.02 | S. cerevisiae deletion strains, locus YMR263W, strain SAP30, stronger effect = lower value 1.06 | S. cerevisiae deletion strains, locus YNL153C, strain GIM3, stronger effect = lower value 1.01 | S. cerevisiae deletion strains, locus YNL298W, strain CLA4 (second series), stronger effect = lower value 0.951 | S. cerevisiae deletion strains, locus YNL322C, strain KRE1, stronger effect = lower value 1 | S. cerevisiae deletion strains, locus YNR030W, strain Alg12, stronger effect = lower value 0.963 | S. cerevisiae deletion strains, locus YPL055C, strain LGE1, stronger effect = lower value 1.04 | [3] 1.09 | S. cerevisiae deletion strains, locus YPR135W, strain CTF4, stronger effect = lower value 0.832 | S. cerevisiae strains, strain wild type, stronger effect = lower value 0.96

Reference: PubChem BioAssay AID1159580 (chemical genetic matrix, 2015)
